USP28 block – inhibitors of human USP28 deubiquitinase | purified USP28, Ub-rhodamine cleavage fluorescence, 30 min | actives 3% (n = 47,000) | Q96RU2 | inhibition, % at 25 µM
OTUD3 inh – human OTUD3 deubiquitinase inhibition. Q5T2D3. actives 0.7% (n = 47,000). inhibition, % at 25 µM. purified OTUD3, Ub-rhodamine fluorescence, 2 h
UCHL1 block – human UCHL1 deubiquitinase inhibition | actives 0.2% (n = 47,000) | purified UCHL1, Ub-rhodamine cleavage fluorescence | inhibition, % at 20 µM | AID 1645859
USP8 inh – human USP8 deubiquitinase inhibition | P40818 | purified USP8, Ub-rhodamine cleavage fluorescence, 30 min | inhibition, % at 20 µM | AID 1645853 | actives 4.2% (n = 47,000)
USP10 inh – human USP10 deubiquitinase inhibition | Q14694 | inhibition, % at 20 µM | purified USP10, Ub-rhodamine fluorescence, 60 min | actives 1.1% (n = 47,000)
USP7 block – inhibitors of human USP7 deubiquitinase; AID 1645854; purified USP7, Ub-rhodamine cleavage fluorescence; Q93009; actives 0.3% (n = 47,000); inhibition, % at 20 µM
The depositor's hits bear a star; / = not tested or not shown. A selection: hits, their analogues and other compounds. The true share with any hit is near 6.8%. No stated cut-off is given here; in the data, active means inhibition above about 30%; inactive means the rest.

SMILES | USP28 block | OTUD3 inh | UCHL1 block | USP8 inh | USP10 inh | USP7 block
COc1ccc(C2CC(=O)N(Cc3ccccc3F)c3ccccc3S2(=O)=O)cc1OC (centres undefined) | 0 | -2 | 2 | 33* | 10 | -25
COc1ccc(C(=O)NC(Cc2ccccc2)c2nc3ccccc3[nH]2)c(OC)c1 (centres undefined) | 28 | -2 | 19 | 95* | 18 | -5
O=c1cc(CN2CCN(c3ccc(Cl)cc3)CC2)cc[nH]1 | -17 | -10 | -2 | -40 | 2 | -5
O=S(=O)(c1ccc2c(c1)OCCO2)N1CCC(N2CCCCC2)CC1 | -19 | -9 | -3 | 2 | -6 | -4
Cn1c(=O)c(N2CCN(S(=O)(=O)c3ccc4c(c3)CCCC4)CC2)nc2ccncc21 | -14 | -7 | -2 | -1 | -1 | -1
CCc1ccccc1N(CC(=O)NCc1ccncc1)S(C)(=O)=O | 11 | 5 | 3 | 4 | 0 | 4
Cc1ccc(OCc2nc3ccccc3n2Cc2ccccc2C)cc1 | 7 | 9 | 4 | 14 | 7 | -3
Cc1[nH]c(C)c(S(=O)(=O)NC2CCCC2)c1-c1nc(C2CC2)no1 | -45 | -41 | -16 | -14 | -2 | -26
Cc1cc(CSc2ncccc2C(=O)Nc2ccnn2Cc2cccnc2)no1 | 1 | 81* | 2 | -23 | -1 | 4
O=c1c2ccccc2c2ccccc2c(=O)n1-c1ccc2c(c1)OCO2 | 3 | 7 | 3 | 13 | 2 | -3
C=C1Nc2ccccc2C(=O)N1c1cccc(NC(=O)c2ccc(C)cc2)c1 | 24 | -1 | 0 | 1 | 0 | 1
CCCCC[C@H](O)/C=C/C=C/CCCCCCCC(=O)O | 22 | 21 | 0 | -1 | 12 | -6
CN1C(=O)N(CC(=O)N2CCCC2c2cncc(-n3ccnc3)n2)C(=O)C12CCCCC2 (centres undefined) | 6 | 9 | 1 | 36* | 0 | -1
Cc1cccc(C(C)C)c1NC(=O)COC(=O)c1cc2ccccc2oc1=O | -5 | -3 | 0 | -3 | 0 | -1
CCn1ncc(-c2ccnc3cc(C(=O)N4CCN(Cc5ccc(F)cc5)CC4)nn23)c1C | 2 | 12 | 10 | 60* | -4 | -53
O=C(NCc1ccccc1F)c1c(O)c2cnn(Cc3ccccc3)c2[nH]c1=O | 11 | 7 | 3 | 80* | 16 | 4
O=C1CC2C3CCC(=O)c4c(O)ccc(c43)C2(O)c2cccc(O)c21 (centres undefined) | 37* | 21 | 17 | 35* | 10 | -26
Clc1ncc(CN2CCc3ccccc3C2)s1 | 38* | 3 | 2 | 35* | 2 | 0
Cc1cccc(NC(=O)CC2C(=O)Nc3nc(-c4ccccc4)nn32)c1 (centres undefined) | 14 | 13 | 5 | 19 | 9 | 11
CCOC(=O)c1sc2ccccc2c1S(=O)(=O)N1CCc2ccccc21 | -4 | 0 | 4 | -104 | 3 | 3
CC(C)C(=O)N1CCN(Cn2nnc(-c3ccc(Cl)cc3)n2)CC1 | 1 | 2 | -1 | 4 | 4 | 5
O=C(Nc1ncccc1O)C1CC(=O)N(c2ccc3c(c2)OCO3)C1 (centres undefined) | -5 | -5 | -2 | 55* | -8 | -3
Cc1nn(-c2ccc(F)cc2)cc1-c1noc(C(=O)NCc2ccccn2)n1 | 21 | 23 | 2 | 35* | 5 | -17
O=S1(=O)CCC(S(=O)(=O)Nc2ccc(OCc3ccc(Cl)cc3)cc2)C1 (centres undefined) | 9 | 6 | 1 | 57* | 0 | -3
CC(=O)N1CCC2(CCCN(C(=O)c3ccccc3-n3cccc3)C2)CC1 | -10 | -1 | -1 | -5 | -3 | 5
SMILES | USP28 block | OTUD3 inh | UCHL1 block | USP8 inh | USP10 inh | USP7 block
O=C(OCc1ccc(Br)cc1)c1ccc2ccccc2n1 | 82* | 16 | 4 | 26 | 12 | 4
O=C(Nc1ccc2c(c1)OCO2)c1c2c(nc3ccccc13)CCN(Cc1ccccc1)C2 | -127 | -157 | -27 | -46 | -4 | -21
Cc1ccc(CNC(=O)c2cc([N+](=O)[O-])ccc2N2CCOCC2)cc1 | -13 | -3 | 0 | -159 | 3 | -17
Cc1ccc(NC(=O)C2=NOC3(CCNC3)C2)cc1 (centres undefined) | 12 | 4 | 1 | -15 | 0 | 4
O=C(O)c1ccc(Cl)c(NC(=O)C(Sc2cccc(NC(=O)c3cccc(Cl)c3)c2)c2ccccc2)c1 (centres undefined) | 4 | -1 | 1 | -26 | 11 | -5
O=C(NCc1cccc(Cl)c1)c1sc2ncccc2c1-n1cccc1 | 31* | 2 | 5 | -52 | 0 | -6
O=C(c1nnn(-c2ccccc2)n1)N1CCC(Cc2ccccc2)CC1 | 39* | 13 | 3 | 1 | 7 | 8
O=C(Cc1nnc(NC(=O)Nc2cc(F)ccc2F)s1)NCc1ccccc1 | 6 | 21 | -4 | 12 | 13 | 3
Cc1cc(CSc2ncccc2C(=O)Nc2ccnn2Cc2ccccn2)no1 | -12 | -6 | -3 | -56 | -3 | -1
c1ccc(CNc2ccc(-c3nc(-c4ccccc4)no3)nn2)cc1 | -10 | 1 | -3 | 42* | 6 | 9
O=C(Cn1nnc2ccccc21)Nc1nc(-c2ccc3c(c2)CCN3C(=O)c2ccccc2F)cs1 | 10 | 23 | 6 | 77* | 50* | 24
O=C(Cn1cnc(-c2noc(-c3ccccc3)n2)c1)Nc1ccccc1 | / | -2 | 29 | 90* | 42* | 18
Cc1ccc(Cn2nnc(C(=O)NCc3ccco3)c2-n2cccc2)cc1 | 58* | 11 | 5 | 23 | 1 | -5
O=C(NC(Cc1ccccc1)c1nc2ccccc2[nH]1)c1nc(Cl)ccc1Cl (centres undefined) | 24 | -11 | -3 | -6 | -3 | 4
CCN1CCN(CCNC(=O)c2ccc(N3CCc4ccccc43)s2)CC1 | 12 | -15 | -4 | -17 | -1 | -4
COc1cccc(C(=O)Nc2ccccc2-c2nc3ccc(C)cc3[nH]2)c1 | 5 | 0 | 1 | 4 | 11 | 8
COc1ccc(Cl)cc1NC(=O)c1cc(-c2ccccn2)n[nH]1 | -11 | 0 | 13 | 84* | 47* | 58*
CC1=C(C(=O)OC2CCCCCC2)C(c2ccccc2[N+](=O)[O-])CC(=O)N1 (centres undefined) | 7 | -3 | 1 | 62* | 3 | -6
COc1ccc(NC(=O)c2sc3nc(-c4cccc([N+](=O)[O-])c4)cn3c2C)cc1OC | -8 | -1 | -2 | 2 | 4 | 1
CN(C)C(=O)N1Cc2ccccc2C2(CCNCC2)C1 | 16 | 17 | 2 | -29 | 3 | 6
Cn1cc(CN[C@H]2[C@H](O)[C@H](O)C[C@@H]2c2ccccc2)cn1 | 1 | 0 | -1 | 6 | 1 | 1

Compound activity (PubChem)
